Bioassay records: PubChem, National Center for Advancing Translational Sciences (NCATS)
Rows were chosen to be rich in hits. Some 4% of all compounds tested hit in one or more screens of this group.
TRHR ag: qHTS for Small Molecule Agonists and Allosteric Enhancers of Human TRH Receptor: Primary Screen for Agonists; Thyrotropin-releasing hormone receptor (Homo sapiens), P34981; TRHR cells, calcium flux fluo-8, FDSS agonist mode; activation, % at 2 µM; 360,000 compounds, 0.18% hits
Target sequence (P34981 whole entry, looked up): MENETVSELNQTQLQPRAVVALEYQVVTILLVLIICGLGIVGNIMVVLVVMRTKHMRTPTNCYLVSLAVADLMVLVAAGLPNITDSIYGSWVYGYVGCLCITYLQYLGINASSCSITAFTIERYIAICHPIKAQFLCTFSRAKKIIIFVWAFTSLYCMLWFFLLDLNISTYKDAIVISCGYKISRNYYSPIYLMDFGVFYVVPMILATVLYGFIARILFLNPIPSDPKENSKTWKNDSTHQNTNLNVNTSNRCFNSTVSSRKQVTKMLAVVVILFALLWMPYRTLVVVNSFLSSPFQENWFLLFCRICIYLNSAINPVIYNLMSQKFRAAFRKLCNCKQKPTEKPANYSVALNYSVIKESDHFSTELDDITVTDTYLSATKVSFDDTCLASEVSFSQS
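Steps: seed TRHR cells overnight; add fluo-8 no-wash Ca dye, RT 30 min–1.5 h; record 10 s baseline; pin-transfer compounds; monitor fluorescence 1 cycle/s for the agonist window. Calcium increases flag candidate agonists.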
D1 agonist: Allosteric Agonists of the Human D1 Dopamine Receptor: qHTS; 360,000 compounds, 1% hits; HEK293 T-REx D1 cells, calcium flux, agonist mode; AID 504660, 2011; activation, % at 2 µM
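Agonism was scored from calcium flux recorded over 180 s (1 read/s) after pintool compound addition, following a 10-cycle baseline. Cells were inducible force-coupled HEK293 TREx D1, plated overnight at 30 C and loaded with no-wash calcium dye.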
GRP78 ERSR act: qHTS for Inducers of the Endoplasmic Reticulum Stress Response (ERSR) in Human Glioma: qHTS; U87-MG GRP78 promoter luciferase reporter, 16 h; AID 602332, 2012; Potency, µM, hits mostly activators; 420,000 compounds, 0.02% hits; active = well fitted activation curve with a large enough effect; also: series mostly up to about 76 µM; nearly all actives have a fitted effect of over 35% in size
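Stably transfected U87-MG human glioma cells carrying a GRP78-based luminescent sensor were seeded at 1000 cells/well, pin-dosed with compounds and incubated 16 h. Luciferase reagent was then added, and end-point luminescence was read after 10 min at room temperature.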
D1 antagonist: Antagonist of Human D 1 Dopamine Receptor: qHTS; HEK293 TREx D1 cells, calcium flux, dopamine EC80; stronger effect = lower value; activity change, negative = inhibition, % at 10 µM; 360,000 compounds, 3.2% hits; AID 504652, 2011; in the data active = activity change below about -30%
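Cells carrying a force-coupled, tetracycline-inducible human D1 receptor report calcium flux. Each well gets a 10 s baseline, compound with 180 s monitoring, then an EC80 dopamine stimulus with a second 180 s kinetic read.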
TRHR PAM: qHTS for Small Molecule Agonists and Allosteric Enhancers of Human TRH Receptor: Primary Screen for Enhancers. enhancement, % at 2 µM. 360,000 compounds, 0.66% hits. TRHR cells, fluo-8 calcium fluorescence, EC20 TRH enhancement; in the data active = enhancement above about 30%
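TRHR-expressing cells loaded with fluo-8 calcium dye were read kinetically (ex 480/em 530) during compound addition, then stimulated with an EC20 of TRH (10 nM final). Enhancement of the Gq-mediated intracellular calcium response was scored.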
D1 PAM: Potentiators of Human D1 Dopamine Receptor: qHTS | 360,000 compounds, 0.036% hits | HEK293 TREx D1 cells, calcium flux, dopamine EC20 potentiation | potentiation, % at 10 µM | AID 504651, 2011 | D(1A) dopamine receptor (Homo sapiens), P21728; in the data active = potentiation above about 30%
A number is an active result; – = inactive; · = no result given; ! = not active in a repeat. Rule as the data show it, unless noted: active = activation above about 30%; inactive = the rest.

SMILES | TRHR ag | D1 agonist | GRP78 ERSR act | D1 antagonist | TRHR PAM | D1 PAM
CC(=O)c1cccc(N(CC(=O)NC2CCCCC2)C(=O)CNC(=O)c2cccs2)c1 | – | – | – | – | – | –
Cc1cc2ccccc2n1CCNC(=O)c1ccccc1 | – | 43.1 | – | – | – | –
O=C1NC(=Nc2ccc(O)cc2)S/C1=C/c1ccco1 | – | – | – | -37 | – | –
CCOC(=O)COc1ccc(CC)cc1C(=O)c1ccn2nc(-c3ccccc3)cc2n1 | – | – | – | – | – | –
COc1cc(C)ccc1OCc1cc(C(=O)N2CCCCCCC2)no1 | – | – | – | – | 39 | –
CN(C)c1ccc(/C=C2\C=Cc3ccccc32)c(F)c1 | · | · | – | · | · | ·
Cc1ccc(CN2CCC(c3nc4ccc(Cl)cc4[nH]3)CC2)cc1 | – | – | – | -30.8 | – | –
COc1ccc(N2CCN(C(=O)C3(S(=O)(=O)c4ccc(C)cc4)CC3)CC2)cc1 | – | – | – | -58 | – | –
COc1ccc(CCNC(=O)C2CCC(=O)N2CCc2ccccc2)cc1OC (stereo unspecified) | – | – | – | -32.5 | – | –
CC(=O)c1cc(F)c(N2CCN(C(=O)Cc3ccccc3)CC2)cc1C | – | – | – | – | – | –
Cc1cc(C)c2nc(-c3cccc(Cl)c3)c(C)c(C(=O)N3CCOCC3)c2c1 | – | – | – | – | 33 | –
O=C(CSCc1c(F)cccc1Cl)Nc1cccnc1 | – | – | – | – | – | –
CN1CCN(S(=O)(=O)c2ccc(N3CCN(S(=O)(=O)/C=C/c4ccccc4)CC3)nc2)CC1 | – | – | – | -49 | – | –
O=C(c1ccco1)N1CCN(S(=O)(=O)c2ccccc2)CC1 | – | – | – | – | – | –
COc1ccccc1C1CN(CC(=O)N2CCC(N3CCOCC3)CC2)Cc2ccccc2O1 (stereo unspecified) | · | · | – | · | · | ·
Cc1ccc(SCCN2CCN(CCc3ccccc3)CCC2=O)cc1 | – | – | – | -38 | – | –
Oc1c(C=C2N=c3ccccc3=N2)sc(=S)n1C1CCCC1 | – | – | – | -71 | – | –
CCCCCC(=O)Nc1ccc(N2CCN(CC)CC2)c(Cl)c1 | – | – | – | -52 | – | –
COCCC1CCCCN1Cc1nc(N2CCCC2)c2cc(OC)c(OC)cc2n1 (stereo unspecified) | · | · | – | · | · | ·
COc1ccccc1C(=O)Nc1ccncc1 | – | – | – | – | 35.1 | –
Cc1ccc(S(=O)(=O)N(C)CC(=O)Nc2ccncc2)cc1 | – | – | – | – | – | –
COC(CN(C)C(=O)c1cn(C)c2ccc(S(=O)(=O)N(C)C3CCCCC3)cc2c1=O)OC | – | – | – | – | 30.5 | –
COc1cc(-c2noc(-c3ccc(N4CCN(C)CC4)c([N+](=O)[O-])c3)n2)cc(OC)c1OC | – | – | – | – | – | –
